Assay [1] in a line: NCI Yeast Anticancer Drug Screen. Data for the rad50 strain (AID 155).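 Further: 0% = growth of vehicle-only cultures of the same strain.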 The following applies: S. cerevisiae rad50 strain growth inhibition; at 50.0 µM; hits give high values. Put shortly:
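Yeast carrying a defined DNA repair defect were exposed to test compounds, and growth was compared with vehicle-treated controls to give percent inhibition.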

A short description of assay [2]: NCI Yeast Anticancer Drug Screen. Data for the mec2-1 strain (AID 157). The settings on record: S. cerevisiae mec2-1 strain, at 50.0 µM, hits give high values. Put shortly:
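Using mec2-1 yeast: add compound, measure growth, express inhibition versus vehicle-treated cultures.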

Assay [3] in a line: NCI Yeast Anticancer Drug Screen. Data for the sgs1 mgt1 strain (AID 161).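 Further: 0% = growth of cultures given vehicle only.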 The following applies: S. cerevisiae sgs1 mgt1 strain, at 50.0 µM, hits give high values. Put shortly:
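Yeast cells carrying a defined DNA-repair defect were exposed to test compounds. Growth inhibition was measured relative to vehicle-treated controls.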

A short description of assay [4]: NCI Yeast Anticancer Drug Screen. Data for the cln2 rad14 strain (AID 165).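 Further: 0% = growth equal to vehicle treated cultures.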 The following applies: S. cerevisiae cln2 rad14 strain, at 50.0 µM, hits give high values. Put shortly:
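Yeast strain cln2 rad14, bearing defects in cell cycle control and DNA repair, serves as the test system; values reflect growth inhibition compared with vehicle.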

Assay [5] can be described thus: NCI Yeast Anticancer Drug Screen. Data for the bub3 strain (AID 167). The following applies: S. cerevisiae bub3 mutant strain, at 50.0 µM, hits give high values. Put shortly: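 Compounds were applied to a genetically altered yeast strain carrying a cell-cycle control defect. Growth inhibition was scored against vehicle-treated controls.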
Assay [6] in a line: NCI Yeast Anticancer Drug Screen. Data for the mlh1 rad18 strain (AID 175). The following applies: S. cerevisiae mlh1 rad18 strain growth inhibition; at 50.0 µM; hits give high values. Put shortly:
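Steps: expose repair-defective yeast to compound; measure growth; express inhibition against vehicle-treated controls.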

SMILES strings stand for the structures. This is part of a sample that, as a whole, favours compounds with a hit. Of some 79,000 tested, about 15% had one in any assay. Values without a mark were called inactive. Active and inactive are the calls of the source. No stated cut-off is given here; in the data, active means growth inhibition above about 70%; inactive means the rest.

`COc1cc(NS(=O)(=O)c2ccc(N)cc2)nc(OC)n1`: the growth inhibition in assay [1] was -28.3%; in assay [2], -11.3%; in assay [3], -11.1%; in assay [4], -60.2%; in assay [5], -22.6%; in assay [6], -3.9%.
As for `NC(=O)CCC1CCCCN1` (stereo unspecified), the growth inhibition in assay [1] is 27.2%; in assay [2], 18.8%; in assay [3], 6.5%; in assay [4], 5.7%; in assay [5] it was 1.85%; in assay [6], 2.2%.
For the molecule `O=C1c2cc(CCl)sc2C(=O)c2ccsc21`, the growth inhibition in assay [1] was 88.9% (active); in assay [2], 89.3% (active); in assay [3], 89.5% (active); in assay [4], 89.8% (active); in assay [5], 87.6% (active); in assay [6], 83.2% (active).
Take `O=c1oc(-c2ccc(Cl)cc2Cl)nc2cc(Cl)ccc12`: the growth inhibition in assay [1] was 22.9%; in assay [2], -10.4%; in assay [3] it was 43.2%; in assay [4], 22.2%; in assay [5] it was 19.6%; in assay [6], 25.4%.
Regarding `OCC(O)C(O)C(O)C(c1ccc(Cl)cc1)c1ccc(Cl)cc1` (stereo unspecified), the growth inhibition in assay [1] is -16.4%; in assay [2], 0.65%; in assay [3], -23%; in assay [4], 5.35%; in assay [5], 2.25%; in assay [6] it was 35%.
Consider `CCOC(=O)c1ccc(NC(=O)/C=C/C(=O)O)cc1`, for which the growth inhibition in assay [1] is -20.2%; in assay [2] it was -17.9%; in assay [3] it was -2.9%; in assay [4] it was -3.3%; in assay [5], -9.7%; in assay [6] it was -15.3%.
Take `NCC(=O)NCC(=O)NCC(=O)NCC(=O)NCC(=O)NCC(=O)O`: the growth inhibition in assay [1] is 26.1%; in assay [2] it was 16.4%; in assay [3], 0.4%; in assay [4], -38.6%; in assay [5] it was -3.5%; in assay [6] it was -3.65%.
Consider `COc1ccc(CCNC(=S)/N=C\C2=C(O)c3ccccc3C2=O)cc1OC`, for which the growth inhibition in assay [1] was -26.1%; in assay [2] it was -51.9%; in assay [3], -17.5%; in assay [4], 4.65%; in assay [5], -5.05%; in assay [6], -19.3%.
With `Cn1cc(C(=O)C2CCCCC2)ccc1=O`, the growth inhibition is -4.6% in assay [1]; -11.8% in assay [2]; -2.6% in assay [3]; 15.9% in assay [4]; -14.2% in assay [5]; -19.3% in assay [6].
For the molecule `CN=NNc1ccc(C#N)cc1`, the growth inhibition in assay [1] is 7.3%; in assay [2], 1.4%; in assay [3], -1.85%; in assay [4] it was -14.1%; in assay [5], -6.65%; in assay [6] it was 5.5%.
As to `CC1=CCCC(C)(C)C1/C=C\C(C)=N\Nc1ccc([N+](=O)[O-])cc1[N+](=O)[O-]` (stereo unspecified), the growth inhibition is 0.55% in assay [1]; -3.3% in assay [2]; -12.3% in assay [3]; -33.9% in assay [4]; -0.15% in assay [5]; 6.3% in assay [6].
For `O=[N+]([O-])c1ccc(N=Cc2ccccc2O)c(O)c1`, the growth inhibition was 21.9% in assay [1]; -4.05% in assay [2]; 2.75% in assay [3]; -8.55% in assay [4]; 20.8% in assay [5]; -2.05% in assay [6].
As to `O=C1CCCc2ccccc21`, the growth inhibition in assay [1] was -2.35%; in assay [2], -11.3%; in assay [3], -29.9%; in assay [4], -30.3%; in assay [5], -14%; in assay [6], 1%.
Regarding `C=CCC(OC(=O)CC)c1ccc2c(c1)OCO2` (stereo unspecified), the growth inhibition in assay [1] is 7.3%; in assay [2] it was -11.6%; in assay [3] it was 5%; in assay [4] it was 4.05%; in assay [5], 9.3%; in assay [6], -11.9%.
For the molecule `CC(=O)c1cccc(NC(=O)N2CCCCC2C)c1` (stereo unspecified), the growth inhibition in assay [1] was -4.9%; in assay [2] it was 29.9%; in assay [3] it was 8.9%; in assay [4], -13.3%; in assay [5], 15.2%; in assay [6] it was -12.8%.
For the molecule `O=C1c2ccccc2C(=O)N1OCCCCON1C(=O)c2ccccc2C1=O`, the growth inhibition in assay [1] was 10.8%; in assay [2], -0.2%; in assay [3] it was -19.9%; in assay [4], 15.1%; in assay [5] it was 1%; in assay [6], -2.4%.
Regarding `CCC(C)C1(C)OC1C(=O)OC` (stereo unspecified), the growth inhibition is -2.7% in assay [1]; -31.6% in assay [2]; -42.4% in assay [3]; 22.1% in assay [4]; -41% in assay [5]; 4.55% in assay [6].
As to `COc1ccc(NC(=O)C2C(=O)N(c3ccc(OC)cc3)C(=O)/C2=N\NC(N)=O)cc1` (stereo unspecified), the growth inhibition is -8.9% in assay [1]; -24.9% in assay [2]; -48% in assay [3]; 11.1% in assay [4]; -9.6% in assay [5]; -18.2% in assay [6].
Consider `C=C1CC[C@H]2C(=O)OC(c3ccoc3)C[C@]2(C)C/C=C\C=C/1C(=O)OC` (stereo partly specified), for which the growth inhibition in assay [1] is -10.8%; in assay [2], -11.7%; in assay [3] it was -19.8%; in assay [4] it was -6%; in assay [5], -27.2%; in assay [6] it was -22.6%.
Regarding `COc1ccc(-c2oc3cc(OC)c(OC)c(OC)c3c(=O)c2O)cc1O`, the growth inhibition was 62.5% in assay [1]; 50.5% in assay [2]; 77.6% (active) in assay [3]; 44.8% in assay [4]; 65.4% in assay [5]; 70.2% (active) in assay [6].
For the molecule `O=C(O)C(Cc1c[nH]c2ccccc12)N1C(=O)c2ccccc2C1=O` (stereo unspecified), the growth inhibition was 18.5% in assay [1]; 26.6% in assay [2]; -8.15% in assay [3]; -12.3% in assay [4]; -2.5% in assay [5]; 28.6% in assay [6].

The values above are taken from PubChem BioAssay (NCI).
